The panel holds about 79,000 compounds, 15% with a hit somewhere; the sample as a whole holds those more often. Values without a mark were called inactive. Active and inactive are the calls of the source. Rule as the data show it: active = growth inhibition above about 70%; inactive = the rest.
Tests used:
[1] = NCI Yeast Anticancer Drug Screen. Data for the rad50 strain (AID 155);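 also: 0% = growth of vehicle-only cultures of the same strain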; details: S. cerevisiae rad50 strain growth inhibition; at 50.0 µM; hits give high values
Method in brief: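 Compounds were tested on a yeast strain with an engineered DNA damage repair alteration; the reported value is growth inhibition normalised to vehicle treatment.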

[2] = NCI Yeast Anticancer Drug Screen. Data for the mec2-1 strain (AID 157); details: S. cerevisiae mec2-1 strain, at 50.0 µM, hits give high values
Method in brief: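 Compounds were applied to mec2-1 yeast cells. Their growth was then compared with that of vehicle-treated cultures to give growth inhibition.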

[3] = NCI Yeast Anticancer Drug Screen. Data for the sgs1 mgt1 strain (AID 161);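 also: 0% = growth of cultures given vehicle only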; details: S. cerevisiae sgs1 mgt1 strain, at 50.0 µM, hits give high values
Method in brief: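 Compounds are added to genetically altered yeast, and growth is compared with cultures given vehicle alone to give percent inhibition.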

[4] = NCI Yeast Anticancer Drug Screen. Data for the cln2 rad14 strain (AID 165);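 also: 0% = growth equal to vehicle treated cultures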; details: S. cerevisiae cln2 rad14 strain, at 50.0 µM, hits give high values
Method in brief: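 Strain: cln2 rad14 yeast, altered in cell cycle control and DNA damage repair. Read-out: growth inhibition vs vehicle.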

[5] = NCI Yeast Anticancer Drug Screen. Data for the bub3 strain (AID 167); details: S. cerevisiae bub3 mutant strain, at 50.0 µM, hits give high values
Method in brief: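 Growth of a checkpoint-deficient yeast mutant is measured after compound exposure. Values represent inhibition relative to vehicle.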

[6] = NCI Yeast Anticancer Drug Screen. Data for the mlh1 rad18 strain (AID 175); details: S. cerevisiae mlh1 rad18 strain growth inhibition; at 50.0 µM; hits give high values
Method in brief: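 A repair-deficient yeast strain is exposed to test compound, and growth is scored relative to vehicle-treated controls.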

Row | Compound | growth inhibition [1] | growth inhibition [2] | growth inhibition [3] | growth inhibition [4] | growth inhibition [5] [%] | growth inhibition [6] [%]
1 | CCOC(=O)Nc1nccs1 | -13.7% | 7.9% | -5.3% | -37% | -2.6 | –
2 | COCC(N)=O | 31.2% | -17.9% | 15.2% | -5.1% | 5.2 | –
3 | O=C(NCc1ccccc1)/C(=C/c1ccccc1)NC(=O)c1ccccc1 | -33.1% | -31.4% | -33.9% | -7.2% | -12.3 | –
4 | CCOC(=N)CC(=O)Nc1cccc(C)c1Cl | -2.85% | -14.1% | -11.4% | 18.6% | 8.5 | –
5 | C=C1CC2(OC1=O)C(=O)N(C)c1ccc(I)cc12 (stereo not drawn) | 91.3% (active) | 93.2% (active) | 92.1% (active) | 90.5% (active) | – | –
6 | OC(CBr)CCBr (stereo not drawn) | -28.7% | -31.1% | -39.6% | 3.45% | -32.1 | -32
7 | O=C1NCC2CCCC1C2 (stereo not drawn) | 6.5% | -8.15% | -9.3% | -40.9% | -13.4 | –
8 | CCCCOC(=O)c1ccccc1O | 9.35% | -0.8% | -13.8% | -3.05% | 0.85 | –
9 | OC(CCN1CCCCC1)(c1ccccc1)c1ccccc1 | -29.6% | -21.9% | -41.5% | 16.4% | -20.2 | –
10 | CSCCC(NC(=O)C(Cl)Cl)C(=O)O (stereo not drawn) | -31.6% | -3% | -4.1% | -49% | 17 | 3.4
11 | S=C(Sc1ccc(Cl)cc1)Sc1ccc(Cl)cc1 | 46.5% | 19.9% | 54% | 23.1% | 29.6 | –
12 | CC(CC(CCC(=O)O)(c1ccccc1)c1ccccc1)N(C)C (stereo not drawn) | 19.6% | -4.7% | 9.45% | -0.1% | 7.95 | –
13 | CS(=O)CC(=N\O)/C(CS(C)=O)=N\O (stereo not drawn) | 9.7% | -4.45% | 4.5% | -8.85% | -2.8 | –
14 | COC1OC(CO)C(OC)C(O)C1O (stereo not drawn) | -5.6% | 0.2% | 0.2% | -6.7% | -0.65 | –
15 | CC(=O)NCNC(C)=O | -4.1% | 5.4% | 3.75% | -75.1% | 7.8 | -0.6
16 | O=C(O)c1ccccc1Cc1ccc2c(c1)CCCC2 | 17.4% | 12.2% | -4.6% | -28.9% | 25.7 | –
17 | CC(C)(C)CC1(C)NC(=O)NC1=O (stereo not drawn) | -7.3% | 8.25% | 13.1% | -58.2% | 7.25 | –
18 | Cc1cc2c3ccc(C)[n+](C)c3ccc2n1C | -4.3% | 5.9% | 10.6% | -66.6% | 7.65 | -5.25
19 | C=CC(=O)OC1CCC(C(C)(C)CC)CC1 (stereo not drawn) | 39.9% | 14.1% | -12.9% | -22.7% | -8.15 | -18.5
20 | Clc1ncnc2nc[nH]c12 | -1.9% | -1% | 15.5% | 16.9% | 0.35 | -39.4
21 | CC(C)C(C)(C)C(=O)C(C)(C)C(C)(C)C | -12.2% | -2.65% | -9.7% | -35.5% | 2.6 | –
22 | CCCCCCCCNC(=O)C(C)C | -13.9% | 30.1% | -2.15% | -42.1% | -18.6 | -11.9
23 | OCc1cccnc1 | -6.3% | -36.9% | 15.3% | 9.55% | -18.5 | –
24 | COc1ccc(C2CC(c3ccccc3)=Nc3ccccc3S2)cc1 (stereo not drawn) | -12.1% | -17.9% | 16% | -11.3% | 25.2 | –

Row | Compound | growth inhibition [1] | growth inhibition [2] | growth inhibition [3] | growth inhibition [4] | growth inhibition [5] [%] | growth inhibition [6] [%]
25 | CSc1nc2[nH]ncc2c(=O)[nH]1 | -19.8% | 5.85% | 15.4% | -40.6% | -3.05 | -6.15
26 | CC(=O)O[C@H]1CC[C@]2(C)C3=C(C(=O)C[C@H]2C1(C)C)[C@]1(C)CC[C@H]([C@H](C)CCC(=O)O)[C@@]1(C)CC3=O | 42.8% | -8.05% | 33.2% | 3.5% | 2.05 | –
27 | O=S(=O)(c1ccc(NC(=S)NCc2cccnc2)cc1)N1CCCCC1 | 21.9% | 11.9% | 23.9% | 1.8% | 36.4 | –
28 | S=C(NCc1ccccc1)N1CCC(CCCC2CCN(C(=S)NCc3ccccc3)CC2)CC1 | -9.45% | -32.1% | -3.6% | 6% | 2.85 | –
29 | O=C(O)c1cccc(-n2ncc(Cl)c(Cl)c2=O)c1 | 8.4% | -0.95% | 19.2% | 19% | 21.4 | –
30 | CC(C)(CC(=O)O)CC(=O)O | 14.4% | 1.15% | 0% | 23.8% | – | –
31 | OC1Cc2ccccc2C1 | -32.5% | -26.4% | -17.6% | -31.8% | -28.1 | –
32 | NC(=O)NCCO | -17.5% | 4.1% | 13.8% | -18.6% | -6.05 | –
33 | C#CCSc1nnnn1-c1ccccc1 | -0.6% | -19.9% | 22.2% | 19.4% | 15.8 | –
34 | COC(=O)C1(CC(C)=O)NC(=S)NC(=O)C1C#N (stereo not drawn) | -21.4% | -26.9% | -36.3% | -38.2% | -30.1 | –
35 | O=C(O)CC1=CCCCC1 | 23.4% | -21.6% | 0.9% | 10.2% | -4.65 | –
36 | CCOC(=O)/C(O)=C(\C=N\C(=S)Nc1ccc(Cl)c(Cl)c1)C(=O)OCC | 43.6% | 11.2% | 38.5% | 6.65% | 49.5 | 50.6
37 | C1=NCCc2ccccc21 | 0.55% | 3% | -8.25% | -19.9% | 2.05 | –
38 | COc1cc(C(=O)O)c(O)c(C(C)(C)C)c1 | 19.4% | 4.25% | 17.9% | -2.45% | 5.4 | 8.5
39 | COc1ccc(Br)c(C=O)c1 | -10.1% | -8.9% | -5.65% | 1.95% | -7.45 | -2.25
40 | c1ccc2c(NCCCN3CCN(CCCNc4c5ccccc5nc5ccccc45)CC3)c3ccccc3nc2c1 | 23.9% | 4.6% | 11.1% | -0.25% | 22.2 | 14.9
41 | NCCCN1CCCC1=O | -20.1% | -21.3% | -14.8% | 1.8% | -23.3 | -15.1
42 | Nc1nc2nnc(-c3ccccc3)c(-c3ccccc3)n2n1 | 12.8% | 14.1% | 6.4% | 13.8% | 9.65 | -8.8
43 | Nc1ccc(F)cc1F | 6% | -2.25% | -3.7% | -27.1% | 18.1 | 7.35
44 | O=C(CC(CC(=O)c1ccccc1)c1ccccn1)c1ccccc1 | -16.6% | -20.2% | -28.1% | -33% | 4.65 | -42.1
45 | ClCC(Cl)C1CCC(Cl)C(Cl)C1 (stereo not drawn) | 10.5% | 6.1% | -7.85% | -3.9% | 8.65 | 19.8
46 | NC(=S)N/N=C/c1ccc(Cl)cc1 | 47.5% | 23.8% | 41.5% | 13.4% | 22.9 | 46.9
47 | COC1OC(C(O)C(O)CO)C(O)C(O)C1O (stereo not drawn) | 14.3% | -5.7% | 11.8% | -55.7% | -3.65 | 11.7
48 | COc1cc(OC)c(NC(=O)C(Sc2nc(C)cc(C)c2C#N)c2ccccc2)cc1Cl (stereo not drawn) | -6.3% | -19.9% | -4.95% | 22.2% | 1.6 | 5.9

Source: PubChem BioAssay (NCI)
